Only some compounds are listed: those with a hit (about 7.3% of all), similar ones and a draw of the others.
ELG1 genotox – qHTS screen for small molecules that induce genotoxicity in human embryonic kidney (HEK293T) cells expressing luciferase-tagged ELG1 | 330,000 tested, 1.3% active | Potency, µM (doses to about 46 µM), actives largely listed as activators | AID 504466, 2011 | HEK293T ELG1-luciferase reporter, luminescence, 16 h; also: nearly all actives have a fitted effect of over 60% in size
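16 hr compound incubation (37 °C, 5% CO2) of HEK293T cells carrying luciferase-tagged ELG1; luciferase then measured by ONE-Glo luminescence after 30 min at RT.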
FLuc modulator – qHTS profiling assay for firefly luciferase inhibitor/activator using purifed enzyme and Km concentrations of substrates (counterscreen for miR-21 project) | Luciferin 4-monooxygenase (Photinus pyralis), P08659 | purified FLuc, Km substrates, luminescence inhibition | Potency, µM (highest dose often 57.5 µM), most hits filed as inhibitors | 360,000 tested, 6.9% active | AID 588342, 2011; also: nearly all actives have a fitted effect of over 55% in size
Target sequence (P08659 whole entry, looked up): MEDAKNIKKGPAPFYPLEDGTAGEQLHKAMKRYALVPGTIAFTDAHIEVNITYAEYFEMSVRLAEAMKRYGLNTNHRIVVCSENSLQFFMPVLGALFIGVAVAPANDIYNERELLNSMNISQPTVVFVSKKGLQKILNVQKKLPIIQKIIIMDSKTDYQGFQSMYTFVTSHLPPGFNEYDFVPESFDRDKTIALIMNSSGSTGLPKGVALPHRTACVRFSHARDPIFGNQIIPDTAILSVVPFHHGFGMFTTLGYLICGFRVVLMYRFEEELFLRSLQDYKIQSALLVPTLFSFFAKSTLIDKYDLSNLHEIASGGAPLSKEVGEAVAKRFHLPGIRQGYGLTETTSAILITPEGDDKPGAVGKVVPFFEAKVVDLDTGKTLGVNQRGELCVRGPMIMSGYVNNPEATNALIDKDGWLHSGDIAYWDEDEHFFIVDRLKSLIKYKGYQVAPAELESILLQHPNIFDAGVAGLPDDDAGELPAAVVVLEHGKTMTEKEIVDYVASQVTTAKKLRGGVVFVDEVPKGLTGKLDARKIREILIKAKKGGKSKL
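Purified P. pyralis luciferase, 10 nM final, with Km-level 10 uM D-luciferin and 10 uM ATP in 50 mM Tris acetate pH 7.5, 10 mM Mg acetate, 0.01% Tween-20, 0.05% BSA; 6-point qHTS titration about 60 µM downward; luminescence read.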
SMN2 splice enh – qHTS Assay for Enhancers of SMN2 Splice Variant Expression | HEK293 SMN2-luciferase splicing reporter, luminescence, 30-36 h | Potency, µM (highest dose often 46.1 µM), actives largely listed as activators | 210,000 tested, 2.8% active; also: nearly all actives have a fitted effect of over 55% in size
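HEK293 cells carry an SMN2 […]–luciferase reporter in which exon 7 inclusion puts luciferase in frame. Cells were plated 10-12 h before compound addition, then incubated 30-36 h at 37C. ONE-Glo luminescence was read; sodium butyrate at 4.5 mM final served as control.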
NPC1 prom act – qHTS Assay for NPC1 Promoter Activators | 320,000 tested, 2.4% active | Huh7 NPC1 promoter luciferase reporter, 24 h | Potency, µM (series often up to 9.22 µM), actives largely listed as activators | AID 485313, 2010; also: nearly all actives have a fitted effect of over 60% in size
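Compounds in DMSO were transferred onto Huh7 NPC1-luciferase reporter cells pre-incubated 2 h; after 24 h at 37 °C, Amplite reagent was dispensed and luminescence recorded 10 min later.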
Rab9 promoter act – qHTS Assay for Rab9 Promoter Activators; Potency, µM (titrated, usually from 9.22 µM), usual class: activators; Huh7 Rab9 promoter-luciferase reporter, luminescence, 24 h; 320,000 tested, 2.8% active; AID 485297, 2010; also: nearly all actives have a fitted effect of over 60% in size
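Stable Rab9-luc Huh7, 1500 cells/well, 2 h settle; cmpd in DMSO, 24 h, 37 °C/5% CO2; luciferase reagent 10 min RT; luminescence.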
Luc counter – Counterscreen for Luciferase (Kinase-Glo TM) Inhibition | AID 1379, 2008 | Potency, µM (doses to about 38.3 µM), actives largely listed as inhibitors | 200,000 tested, 0.28% active | Luciferin 4-monooxygenase (Photuris pensylvanica), Q27757 | Kinase-Glo luciferase, ATP luminescence, 8 min; also: nearly all actives have a fitted effect of over 60% in size
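Luminescence was the read-out, taken after 8-minute incubation at ambient temperature. Luciferase turned over luciferin with 10 uM ATP in imidazole pH 7.2 buffer containing KCl, MgCl2, Tween 20 and BSA.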
Hits are given with their value; . = inactive; ? = inconclusive; / = no result shown; [ ] = another dose, or the depositor's remark. Calls follow the shape of the dose curve; as a rule, active = well fitted curve in the direction sought with a large enough effect; inconclusive = small, poorly fitted or top-dose-only effect, or another doubt; inactive = no such curve, though single readings can be large; an effect the other way counts as inactive or inconclusive.

SMILES	ELG1 genotox	FLuc modulator	SMN2 splice enh	NPC1 prom act	Rab9 promoter act	Luc counter
COc1ccc(NC(=O)c2ccc(Oc3ncccn3)cc2)cc1	?	17µM	.	.	?	.
CCOC(=O)c1ccc(Nc2nc3nonc3nc2Nc2cccc(C)c2C)cc1	/	?	.	/	/	/
CC(C)n1cc(/C=N/Nc2ccc(C(=O)O)cc2)c2ccccc21	?	6µM	/	.	.	/
O=C(N/N=C\c1ccc(Cl)cc1)c1sccc1-n1cccc1	.	.	.	.	.	.
N=c1oc2ccccc2cc1C(=O)NC1CCCCCC1	?	4.8µM	/	?	.	/
O=c1cc(O)c2ccc(O)cc2o1	.	.	/	.	.	/
O=C(NCC(c1ccc2c(c1)OCO2)N1CCOCC1)c1ccccc1F (stereo unspecified)	/	.	/	/	/	/
Cc1ccc(CNC(=O)c2nc(-c3ccc(Cl)cc3)n3c2CCCCC3)cc1	/	.	/	/	/	/
CN(C)c1ccc(/C=N/O)cc1	.	.	.	.	.	.
O=C(N1CCOCC1)C1(c2ccccc2)CCCCC1	.	.	32µM	.	.	.
O=c1oc(/C=C/c2ccc([N+](=O)[O-])s2)nc2ccccc12	?	?	/	?	.	/
Nc1c(-c2ccccc2)cnc2cc(-c3ccccc3)nn12	2.6µM	0.6µM	4.5µM	1.4µM	0.71µM	.
CCOc1ccc(CN(C(=O)c2cc3ccccc3oc2=O)C2CCS(=O)(=O)C2)cc1 (stereo unspecified)	?	12µM	/	?	3.16µM	/
COc1ccccc1/C=C/C=N/NC(=O)c1cc(-c2ccc(C)o2)[nH]n1	.	15µM	/	.	.	/
COC1=CC(=O)C(O)=C/C1=C\C=C\c1ccccc1	/	/	.	/	/	.
COc1cccc(/C=N/Nc2ccc([N+](=O)[O-])cn2)c1O	2.59µM	0.757µM	/	.	.	/
CCOC(=O)c1c(C)oc2nc(C)nc(NCc3cccc(OC)c3)c12	/	.	/	/	/	/
COc1cc(/C=C/C(=O)Nc2cccc(S(=O)(=O)NC3=NCCCCC3)c2)ccc1OCC#N	.	.	/	.	.	/
COc1cc(C2CC(c3ccccc3)=NN2c2ccccc2)ccc1OCC(=O)O (stereo unspecified)	.	15µM	/	.	.	/
COc1ccc(CC(=O)NNc2ncnc3c2cnn3-c2ccccc2)cc1	.	.	.	.	.	.
Clc1ccc(CSc2nc3ccncc3[nH]2)cc1	2.9µM	4.8µM	11µM	0.63µM	0.71µM	?
COc1cccc(NC(=O)c2cc(CN3CCOCC3)on2)c1	/	.	/	/	/	/
COc1ccc2c(c1OC)C(=O)N(c1cccc(NC(C)=O)c1)C2	?	11µM	/	.	.	/
Clc1cccc(-n2ncc3c(NC4CCCCCC4)ncnc32)c1	/	6µM	/	/	/	/
COc1ccc(NC(=O)NC(C)c2c(-n3cccc3)sc3c2CCN(C)C3)c(OC)c1 (stereo unspecified)	/	.	/	/	/	/
SMILES	ELG1 genotox	FLuc modulator	SMN2 splice enh	NPC1 prom act	Rab9 promoter act	Luc counter
Cc1ccc(-c2nn3c(C)nnc3c3ccccc23)cc1S(=O)(=O)NCc1ccco1	?	.	13µM	.	.	.
CCOc1ccc(CNC(=O)C2CCN(S(=O)(=O)c3cn(C)cn3)CC2)cc1	/	.	/	/	/	/
Cc1cccc(/C=N/NC(=O)Cc2ccc(Cl)cc2)c1O	?	.	/	.	.	/
CC(=O)Nc1ccc(S(=O)(=O)Nc2cc(-c3cn4ccccc4n3)ccc2C)cc1	/	16.9µM	?	/	/	/
Cc1ccc(-c2csc(NC(=O)c3ccco3)n2)cc1C	?	8.5µM	/	2.2µM	4µM	/
CCOc1ccccc1CNC(=O)C1CCN(S(=O)(=O)c2ccc3c(ccn3C)c2)CC1	/	.	/	/	/	/
Cc1ccc(OCCn2c(=O)sc3ccccc32)cc1	?	6.75µM	12.6µM	3.55µM	?	.
Cn1cc(S(=O)(=O)N2CCc3ccccc32)cc1C(=O)Nc1ccc(C(F)(F)F)cc1	/	.	/	/	/	/
COc1cc(C(=O)Nc2ccc(S(=O)(=O)N(C)c3ccccc3)cc2)cc(OC)c1OC	.	.	?	.	.	.
O=C(O)C1CCN(C(=O)COc2ccc3c4c(c(=O)oc3c2)CCCC4)CC1	.	.	/	.	.	/
Cc1nc(N)sc1N=Nc1ccc(Br)cc1	?	4.3µM	?	2.2µM	1.3µM	.
CCc1ccccc1N(CC)C(=O)C(=O)Nc1ccc2nc3n(c(=O)c2c1)CCCCC3	/	.	.	/	/	/
O=C(/C=C/Nc1ccc(F)c(F)c1)c1ccc(Br)cc1	?	1.5µM	13µM	2µM	2.5µM	.
O=C(CC1S/C(=N/N=C/C=C/c2ccccc2)NC1=O)Nc1ccc(C(=O)O)cc1 (stereo unspecified)	.	13.5µM	.	.	.	.
CCN1CCN(CC(=O)Nc2ccc3c(c2)OCCO3)C(=O)C1=O	.	.	.	.	.	.
Cc1ccc(/C=N/NC(=O)c2ccncc2)s1	.	?	/	.	.	/
O=C(Nc1cccc(-n2cnnn2)c1)c1ccco1	.	.	.	.	.	.
Cc1cc(/C=C2\SC(=O)N(C)C2=O)c(C)n1-c1ccc(O)cc1	0.65µM	0.48µM	/	0.45µM	0.2µM	/
Cc1ccc(C(=O)COC(=O)[C@@H](NC(=O)c2ccco2)C(C)C)s1	.	/	/	/	/	/
Cc1c(C(=O)NCCc2ccc3c(c2)OCCO3)oc2ccccc12	.	19µM	.	.	.	.
CCCCOc1ccc(/C=C2/Sc3ccccc3C2=O)cc1	.	3.38µM	15.8µM	.	.	.
Cc1cc(C)n2nc(C(=O)NNC(=O)c3ccc(Cl)cc3)nc2n1	.	.	/	.	.	/
COc1ccccc1/C=C1/C(=O)N(c2ccccc2)N=C1C	.	27µM	/	.	.	/
O=C(CSC1=Nc2ccccc2N=C(c2ccc(F)cc2)C1)NCc1ccc(Cl)cc1	/	.	/	/	/	/
CC(CCC(=O)O)C1CCC2C3CC[C@@H]4CCCC[C@@]4(C)C3CC[C@@]12C (stereo partly specified)	/	/	.	/	/	.
SMILES	ELG1 genotox	FLuc modulator	SMN2 splice enh	NPC1 prom act	Rab9 promoter act	Luc counter
CCOC(=O)c1[nH]c(C)c(CCC(=O)Nc2ccc(C)cc2Cl)c1C	/	.	/	/	/	/
COc1ccccc1C(=O)N/N=C/c1ccc2c(c1)OCO2	?	11µM	/	2.8µM	?	/
O=C(c1cccc(-c2nnc(-c3ccccc3)o2)c1)N1CCCCCC1	?	17µM	?	?	?	.
COc1cccc(NC(=O)Cn2nnc(C(=O)Nc3ccccc3)c2N)c1	.	?	.	.	.	.
Cc1cc(C(=O)Cn2cnc3ccccc3c2=O)c(C)n1C1CC1	5.2µM	.	/	?	?	/
c1ccc(-c2ccc(-c3cn4c(n3)CCC4)cc2)cc1	?	0.849µM	.	0.447µM	?	.
COC(=O)c1ccc(N/N=C/c2cc([N+](=O)[O-])cc(OC)c2O)cc1	.	?	/	.	.	.
Cc1ccc(NC(=O)c2ccc3c(=O)n4c(nc3c2)CCC4)cc1F	?	/	/	3.2µM	2.5µM	/
Cc1ccc(NC(=O)CSc2nnc(-c3cccs3)o2)cc1S(=O)(=O)N(C)C	?	.	?	?	3.55µM	.
